Assay results reported in PubChem BioAssay (Tox21).
Records with an inconclusive call do not appear. Calls of active or inactive are those of the source. Unless noted, calls follow the shape of the dose curve; as a rule, active = well fitted curve in the direction sought with a large enough effect in the repeat runs; inconclusive = weak or mixed curves; inactive = no such curve, though single readings can be large; an effect the other way counts as inactive or inconclusive.

How the values were obtained:
[1] = qHTS assay for small molecules that induce genotoxicity in human embryonic kidney cells expressing luciferase-tagged ATAD5 (AID 651632); also: nearly all actives have a fitted effect of over 15% in size; also: potency is read from the fitted curve at half-maximal effect
Method in brief: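 Test compounds were delivered by pin tool onto HEK293T reporter cells (2,000/well) expressing ATAD5 fused to luciferase. After 16 hr at 37C, 5% CO2, Amplite was added for 30 min at room temperature and luminescence was measured.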

[2] = qHTS assay for small molecule agonists of the p53 signaling pathway - cell viability (AID 651633; calls by dose curve; also: nearly all actives have a fitted effect of over 30% in size; also: potency is read from the fitted curve at half-maximal effect)
Method in brief: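 p53RE-bla cells, seeded at 4,000 per well and rested 5 h at 37 C/5% CO2, received compounds in DMSO for 16 h at 37 C. CellTiter-Glo was then added, and luminescence was read after 30 min at room temperature to gauge cytotoxicity.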

[3] = qHTS assay for small molecules that induce genotoxicity in human embryonic kidney cells expressing luciferase-tagged ATAD5 - cell viability (AID 651634; calls by dose curve; also: nearly all actives have a fitted effect of over 25% in size; also: potency is read from the fitted curve at half-maximal effect)
Method in brief: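 Quantitative high-throughput format. HEK293T cells expressing ATAD5 fused to luciferase were plated at 2,000 cells/well and treated 15.5 hr with compound versus DMSO. Viability was determined by fluorescent live-cell protease substrate, 30 min at 37C.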

[4] = qHTS assay for small molecule disruptors of the mitochondrial membrane potential - cell viability (AID 720634; calls by dose curve; also: nearly all actives have a fitted effect of over 20% in size; also: potency is read from the fitted curve at half-maximal effect)
Method in brief: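 Same-well counter-screen: following the MMP dye addition, CellTiter-Glo was added to 1 hr compound-treated HepG2 cells and luminescence read after 30 min at room temperature.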

[5] = qHTS assay for small molecule disruptors of the mitochondrial membrane potential (AID 720635); also: potency is read from the fitted curve at half-maximal effect
Method in brief: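 HepG2 cells (2,000/well) attached overnight at 37C, then took compound for 1 hr at 37C, 5% CO2. Mito-MPS dye was added for 30 min; fluorescence was read at 490/535 nm (monomers) and 540/590 nm (aggregates).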

[6] = qHTS assay to test for compound auto fluorescence at 590 nm (red) in HepG2 cells (AID 720674)
Method in brief: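 Rose Bengal sodium served as the red fluorophore standard. HepG2 monolayers (overnight attachment, MEM with 10% FBS) were exposed to test compounds for 1 hr at 37 C and read at Ex 540/Em 590 nm.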

[7] = qHTS assay to test for compound auto fluorescence at 535 nm (green) in HepG2 cells (AID 720675)
[8] = qHTS assay to test for compound auto fluorescence at 590 nm (red) in HEK293 cells (AID 720679); also: potency is read from the fitted curve at half-maximal effect
Method in brief: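 Plates of HEK293 cells (10% dialyzed FBS) are treated with 23 nL compound or DMSO vehicle after a 4-5 hr attachment period, incubated overnight at 37C, and read for red fluorescence at 540/590nm.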

[9] = qHTS assay to test for compound auto fluorescence at 535 nm (green) in HEK293 cells (AID 720680)
[10] = qHTS assay to test for compound auto fluorescence at 460 nm (blue) in HEK293 cell free culture (AID 720681)
Method in brief: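 Test compounds were pinned into cell-free culture medium (DMEM with 10% FBS) and fluorescence was read directly at Ex/Em 405/460 nm. Signals were expressed as fluorescence equivalents of triamterene, with DMSO vehicle as control.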

[11] = qHTS assay to test for compound auto fluorescence at 535 nm (green) in HEK293 cell free culture (AID 720682)
Method in brief: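 Steps: dispense DMEM/10% FBS into empty wells; pin in compound or DMSO; measure fluorescence at 485/535 nm. Values are fluorescein equivalents.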

[12] = qHTS assay to test for compound auto fluorescence at 590 nm (red) in HEK293 cell free culture (AID 720683); also: potency is read from the fitted curve at half-maximal effect
Method in brief: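 Tox21 10K library compounds were pinned into cell-free DMEM with 10% FBS and fluorescence was read at excitation 540 nm. Activity is expressed as Rose Bengal sodium equivalency.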

[13] = qHTS assay to test for compound auto fluorescence at 590 nm (red) in HepG2 cell free culture (AID 720684); also: potency is read from the fitted curve at half-maximal effect
Method in brief: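 Ex 540 / Em 590 nm read of compound in cell-free MEM (10% FBS). Rose Bengal sodium reference.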

[14] = qHTS assay to test for compound auto fluorescence at 460 nm (blue) in HepG2 cell free culture (AID 720685)
Method in brief: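 Cell-free plates of MEM plus 10% FBS received 23 nL compound or DMSO vehicle; blue-channel (405/460 nm) intensity scored against triamterene as reference fluorophore.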

[15] = qHTS assay to test for compound auto fluorescence at 460 nm (blue) in HepG2 cells (AID 720687)
Method in brief: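 Cells (2,000/well in MEM with 10% FBS) attached overnight at 37 C, then were exposed to compound or DMSO for 1 hr at 37 C, 5% CO2. Fluorescence read at Ex/Em 405/460 nm, expressed as triamterene-equivalent signal.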

[16] = target: Glucocorticoid receptor (Homo sapiens) (UniProt P04150); assay: qHTS assay to identify small molecule agonists of the glucocorticoid receptor (GR) signaling pathway (AID 720691; active = well fitted activation curve with a large enough effect in the signal ratio in the repeat runs, not every such curve was filed as active; the % refers to the signal ratio); conditions: GR-bla HeLa, beta-lactamase reporter ratio, 18 h; activation: at 62.4 µM (top of the series)
Chain of Glucocorticoid receptor (Homo sapiens) (P04150 whole entry, looked up): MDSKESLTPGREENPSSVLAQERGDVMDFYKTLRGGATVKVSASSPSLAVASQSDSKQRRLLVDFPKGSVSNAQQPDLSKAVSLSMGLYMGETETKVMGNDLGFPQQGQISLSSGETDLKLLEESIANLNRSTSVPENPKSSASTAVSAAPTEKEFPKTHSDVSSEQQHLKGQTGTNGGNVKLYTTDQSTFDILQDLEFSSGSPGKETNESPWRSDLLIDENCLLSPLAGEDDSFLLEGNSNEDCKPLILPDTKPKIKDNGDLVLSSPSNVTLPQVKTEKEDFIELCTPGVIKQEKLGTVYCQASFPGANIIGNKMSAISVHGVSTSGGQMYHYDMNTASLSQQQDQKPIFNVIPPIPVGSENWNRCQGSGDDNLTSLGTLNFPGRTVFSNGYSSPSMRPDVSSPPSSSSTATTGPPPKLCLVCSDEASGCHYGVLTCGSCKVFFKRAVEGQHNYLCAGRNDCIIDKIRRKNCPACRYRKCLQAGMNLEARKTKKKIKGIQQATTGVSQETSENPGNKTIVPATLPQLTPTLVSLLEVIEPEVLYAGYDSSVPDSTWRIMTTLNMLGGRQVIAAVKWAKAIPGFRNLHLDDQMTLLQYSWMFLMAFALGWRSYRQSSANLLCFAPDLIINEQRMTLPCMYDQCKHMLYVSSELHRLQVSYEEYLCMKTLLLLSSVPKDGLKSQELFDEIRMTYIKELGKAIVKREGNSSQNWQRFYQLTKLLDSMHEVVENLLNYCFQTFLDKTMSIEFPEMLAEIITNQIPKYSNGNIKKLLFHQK
Method in brief: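 A HeLa cervical cancer line expressing GR and a glucocorticoid response element-driven beta-lactamase gene is treated with compounds for 18 h; LiveBLAzer B/G FRET substrate is then applied and fluorescence read.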

[17] = qHTS assay to test for compound auto fluorescence at 535 nm (green) in HepG2 cell free culture (AID 720686)
[18] = qHTS assay to test for compound auto fluorescence at 460 nm (blue) in HEK293 cells (AID 720678)
Method in brief: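 After cell attachment (4-5 hr, 37C), compounds were pinned onto HEK293 monolayers in 10% dialyzed FBS medium. The blue channel (405/460 nm) was read following overnight culture. Equivalency was calculated against triamterene.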

[19] = target: Glucocorticoid receptor (Homo sapiens) (UniProt P04150); assay: qHTS assay to identify small molecule antagonists of the glucocorticoid receptor (GR) signaling pathway (AID 720692; active = well fitted inhibition curve with a large enough effect in the signal ratio in the repeat runs, not every such curve was filed as active; the % refers to the signal ratio)
Method in brief: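 GRE-bla HeLa line, dex-stimulated (5 nM final). Compound exposure 18 h, 37 C. Beta-lactamase FRET read after 2 h RT substrate.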
% is scaled to controls: 0 for no effect and ±100 for the full control effect; tags tell the direction and shape of the fitted curve or compound fluorescence and quenching.

N#CSc1ccc(N)c([N+](=O)[O-])c1
inactive: Potency [1] | Potency [2] | Potency [4] | Potency [6] | Potency [7] | Potency [8] | outcome [9] | Potency [10] | outcome [11] | Potency [12] | Potency [13] | Potency [14] | Potency [15] | Potency [16]
active: Potency [3] 61.5 µM | Potency [5] 61.5 µM

CCCCCCCCS(=O)C(C)Cc1ccc2c(c1)OCO2 (stereo unspecified)
inactive: Potency [1] | Potency [2] | Potency [3] | Potency [4] | Potency [5] | Potency [6] | Potency [7] | Potency [8] | outcome [9] | Potency [10] | outcome [11] | Potency [12] | Potency [13] | Potency [14] | Potency [17] | Potency [15]

Cn1cc(C(=O)[C@@H]2CCc3nc[nH]c3C2)c2ccccc21
inactive: Potency [1] | Potency [2] | Potency [3] | Potency [4] | Potency [5] | Potency [6] | Potency [7] | Potency [8] | outcome [9] | Potency [10] | outcome [11] | Potency [12] | Potency [13] | Potency [14] | Potency [17] | Potency [15]

CNCc1cc(F)ccc1Oc1ccc(Cl)c(Cl)c1
inactive: Potency [1] | Potency [2] | Potency [3] | Potency [4] | Potency [6] | Potency [7] | Potency [18] | Potency [8] | outcome [9] | Potency [10] | outcome [11] | Potency [12] | Potency [13] | Potency [14] | Potency [17] | Potency [15] | Potency [16]

COc1cc(-c2nc(NC(=O)c3cc4cc(C)cc(C)c4n3CC(=O)O)sc2CCC2CCCCC2)c(OC)cc1Cl
active: Potency [2] 3.97 µM | Potency [3] 39.7 µM
inactive: Potency [1] | Potency [4] | Potency [6] | Potency [7] | Potency [18] | Potency [8] | outcome [9] | Potency [10] | outcome [11] | Potency [12] | Potency [13] | Potency [14] | Potency [17] | Potency [15]

CCCCCCCC[N+](CCCCCCCC)(CCCCCCCC)CCCCCCCC
active: Potency [2] 13.7 µM | Potency [3] 30.6 µM | Potency [4] 27.3 µM | Potency [5] 0.0768 µM
inactive: Potency [1] | Potency [7] | Potency [18] | Potency [8] | outcome [9] | Potency [10] | outcome [11] | Potency [12] | Potency [13] | Potency [14] | Potency [17] | Potency [15]

CCCCN1CCCC[C@H]1C(=O)Nc1c(C)cccc1C
inactive: Potency [1] | Potency [2] | Potency [3] | Potency [4] | Potency [6] | Potency [7] | Potency [18] | Potency [8] | outcome [9] | Potency [10] | outcome [11] | Potency [12] | Potency [13] | Potency [14] | Potency [17] | Potency [15]

CCCCCCC[N+](CC)(CC)CCCCc1ccc(Cl)cc1
inactive: Potency [1] | Potency [2] | Potency [3] | Potency [4] | fluorescence, relative to Rose Bengal [6] -0.305% [at 18.6 µM] | fluorescence, % of fluorescein control [7] -0.0059% [at 18.6 µM] | fluorescence, % of triamterene [18] 0.0756% [at 18.6 µM] | fluorescence, % of fluorescent control [8] -0.312% [at 18.6 µM] | fluorescence, % of fluorescein [9] 0.0325% [at 18.6 µM] | fluorescence, % of fluorescent control [10] -0.0966% [at 18.6 µM] | activity change [11] -0.0177% [at 18.6 µM] | fluorescence, % of fluorescent control [12] -0.544% [at 18.6 µM] | fluorescence, % of Rose Bengal [13] -0.101% [at 18.6 µM] | fluorescence, % of fluorescent control [14] -0.0851% [at 18.6 µM] | fluorescence, % of fluorescein control [17] 0.172% [at 18.6 µM] | fluorescence, % of fluorescent control [15] -0.0972% [at 18.6 µM] | Potency [16]

CCCC1O[C@@H]2C[C@H]3[C@@H]4CCC5=CC(=O)C=C[C@]5(C)[C@H]4[C@@H](O)C[C@]3(C)[C@]2(C(=O)CO)O1 (stereo partly specified)
inactive: Potency [1] | Potency [2] | Potency [3] | Potency [4] | Potency [5] | Potency [7] | Potency [8] | outcome [9] | Potency [10] | outcome [11] | Potency [12] | Potency [13] | Potency [14] | Potency [17] | Potency [15]

C[C@@H](NCCCc1cccc(C(F)(F)F)c1)c1cccc2ccccc12
active: Potency [2] 18.8 µM | Potency [3] 26.6 µM | Potency [4] 26.6 µM
inactive: Potency [1] | Potency [7] | Potency [18] | Potency [8] | outcome [9] | Potency [10] | outcome [11] | Potency [12] | Potency [13] | Potency [14] | Potency [17] | Potency [15]

C=CC(=O)OCCn1c(=O)n(CCOC(=O)C=C)c(=O)n(CCOC(=O)C=C)c1=O
inactive: Potency [4] | Potency [6] | Potency [7] | Potency [18] | Potency [8] | outcome [9] | Potency [10] | outcome [11] | Potency [12] | Potency [13] | Potency [14] | Potency [15]
active: Potency [1] 5.45 µM | Potency [2] 27.3 µM | Potency [3] 27.3 µM

O=C(Oc1cccc2cccnc12)c1ccccc1
inactive: Potency [1] | Potency [2] | Potency [3] | Potency [4] | Potency [7] | Potency [18] | outcome [9] | Potency [10] | outcome [11] | Potency [12] | Potency [13] | Potency [14] | Potency [17] | Potency [15] | Potency [19]

CCN1/C(=C/C=C/c2sc3ccccc3[n+]2CC)Sc2ccccc21
active: Potency [2] 16.8 µM | Potency [3] 10.6 µM | Potency [8] 11.2 µM [fluorescent] | Potency [12] 11.2 µM [fluorescent] | Potency [13] 14.1 µM [fluorescent]
inactive: Potency [1] | Potency [4] | Potency [7] | Potency [18] | outcome [9] | Potency [10] | outcome [11] | Potency [14] | Potency [17] | Potency [15]

O=C(c1ccc(F)cc1)C1CCN(CCn2c(=O)[nH]c3ccccc3c2=O)CC1
inactive: Potency [1] | Potency [2] | Potency [3] | Potency [4] | Potency [6] | Potency [7] | Potency [18] | Potency [8] | outcome [9] | Potency [10] | outcome [11] | Potency [12] | Potency [13] | Potency [14] | Potency [17] | Potency [15]
